Results filed as inconclusive are left out. Calls of active or inactive are those of the source. Unless noted, calls follow the shape of the dose curve; as a rule, active = well fitted curve in the direction sought with a large enough effect; inconclusive = small, poorly fitted or top-dose-only effect, or another doubt; inactive = no such curve, though single readings can be large; an effect the other way counts as inactive or inconclusive.
Experiments:
[1] = molecular target: Luciferin 4-monooxygenase (Photinus pyralis) (UniProt P08659); assay: Biochemical firefly luciferase enzyme assay for NPC (AID 624030);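 also: purified P. pyralis luciferase at 10 nM with luciferin and ATP substrate; series mostly up to about 59 µM; 0% = DMSO and -100% = full luciferase inhibition by PTC124 control; nearly all actives have a fitted effect of over 70% in size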
Luciferin 4-monooxygenase (Photinus pyralis), sequence (P08659 whole entry, looked up): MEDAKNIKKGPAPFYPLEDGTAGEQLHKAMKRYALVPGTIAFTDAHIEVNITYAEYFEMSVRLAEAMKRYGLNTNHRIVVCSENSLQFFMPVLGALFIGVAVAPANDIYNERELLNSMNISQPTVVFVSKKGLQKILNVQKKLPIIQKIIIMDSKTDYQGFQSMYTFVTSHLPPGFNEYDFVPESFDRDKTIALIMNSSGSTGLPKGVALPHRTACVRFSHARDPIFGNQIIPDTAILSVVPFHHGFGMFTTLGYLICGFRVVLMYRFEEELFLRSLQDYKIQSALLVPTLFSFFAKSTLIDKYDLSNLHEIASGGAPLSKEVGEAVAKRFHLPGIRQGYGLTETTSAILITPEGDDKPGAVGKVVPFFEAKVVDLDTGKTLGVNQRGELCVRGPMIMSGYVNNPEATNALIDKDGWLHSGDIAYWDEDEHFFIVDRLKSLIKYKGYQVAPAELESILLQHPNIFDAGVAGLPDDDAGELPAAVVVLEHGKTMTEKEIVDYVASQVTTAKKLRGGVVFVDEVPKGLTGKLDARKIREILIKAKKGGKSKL
Summary of the method: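 Purified P. pyralis luciferase at 10 nM in 50 mM Tris Acetate (final), luminescence read within 5 minutes of enzyme addition to compounds. Activity normalised to PTC124 versus DMSO; concentration-response curves classed by r2, magnitude and activity.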

[2] = S16 Schwann cell viability assay (CellTiter-Glo assay) (AID 624031);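 also: native untransfected S16 rat Schwann cells; cellular ATP luminescence as a viability measure; series mostly up to about 58 µM; plate controls were DMSO-treated cells for no effect and cell-free wells for full effect; nearly all actives have a fitted effect of over 70% in size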
Summary of the method: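 Parental S16 cells, 24 h compound, 37 °C. ATP-luminescence viability; DMSO = 0% activity, empty wells as reference; curves classified by fit quality and efficacy.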

[3] = S16 Schwann cell PMP22 intronic element firefly luciferase assay (AID 624032);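 also: series mostly up to about 58 µM; plate controls were DMSO for no effect and PTC124 positive control mean for full effect; nearly all actives have a fitted effect of over 30% in size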
Summary of the method: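 Rat S16 Schwann cells stably carrying firefly luciferase driven by a PMP22 intronic element, in 10% FBS, treated 24 h at 37 C. ONE-Glo luminescence normalized to PTC124 control and DMSO (0%); curves classed by r2, magnitude and activity.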

[4] = molecular target: Voltage-gated inwardly rectifying potassium channel KCNH2 (Homo sapiens) (UniProt Q12809); assay: qHTS Assay for Small Molecule Inhibitors of the Human hERG Channel Activity (AID 588834);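 also: top concentration of the series differs between compounds; % is scaled to controls: 0 for no effect and ±100 for the full control effect; lower thallium flux fluorescence means stronger hERG block; nearly all actives have a fitted effect of over 50% in size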
Voltage-gated inwardly rectifying potassium channel KCNH2 (Homo sapiens), sequence (Q12809 whole entry, looked up): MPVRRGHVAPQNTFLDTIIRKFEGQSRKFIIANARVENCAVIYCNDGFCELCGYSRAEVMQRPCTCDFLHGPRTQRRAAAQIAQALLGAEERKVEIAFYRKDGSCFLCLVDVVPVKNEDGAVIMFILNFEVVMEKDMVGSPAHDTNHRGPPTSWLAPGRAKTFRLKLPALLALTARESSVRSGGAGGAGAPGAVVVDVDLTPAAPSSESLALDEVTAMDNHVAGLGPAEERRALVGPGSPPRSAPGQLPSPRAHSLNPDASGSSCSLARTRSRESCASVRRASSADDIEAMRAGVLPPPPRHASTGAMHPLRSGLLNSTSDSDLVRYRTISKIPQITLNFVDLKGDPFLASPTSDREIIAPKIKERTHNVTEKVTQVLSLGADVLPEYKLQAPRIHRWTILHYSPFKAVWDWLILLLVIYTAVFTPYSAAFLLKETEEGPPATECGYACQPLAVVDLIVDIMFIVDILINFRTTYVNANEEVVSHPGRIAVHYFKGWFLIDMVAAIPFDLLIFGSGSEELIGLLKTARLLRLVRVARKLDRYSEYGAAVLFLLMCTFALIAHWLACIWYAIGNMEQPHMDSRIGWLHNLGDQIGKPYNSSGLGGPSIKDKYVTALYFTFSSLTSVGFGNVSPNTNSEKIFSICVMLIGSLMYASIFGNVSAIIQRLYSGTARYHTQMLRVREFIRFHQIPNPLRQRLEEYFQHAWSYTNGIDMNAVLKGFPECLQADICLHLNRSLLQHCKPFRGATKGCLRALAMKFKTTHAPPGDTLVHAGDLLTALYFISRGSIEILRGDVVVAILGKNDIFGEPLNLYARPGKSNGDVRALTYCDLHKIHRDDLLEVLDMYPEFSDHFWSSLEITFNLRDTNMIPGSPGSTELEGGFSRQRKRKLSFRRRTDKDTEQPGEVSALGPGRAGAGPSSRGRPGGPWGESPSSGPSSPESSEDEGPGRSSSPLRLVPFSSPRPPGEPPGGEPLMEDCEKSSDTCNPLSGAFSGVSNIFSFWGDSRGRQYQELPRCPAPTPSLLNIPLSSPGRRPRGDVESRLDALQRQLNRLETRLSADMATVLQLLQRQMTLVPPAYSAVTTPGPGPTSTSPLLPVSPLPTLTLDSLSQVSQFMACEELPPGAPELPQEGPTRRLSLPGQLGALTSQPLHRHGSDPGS
Summary of the method: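 Step 1: BacMam hERG transduction of U2OS, 4 hrs RT. Step 2: overnight 37 °C, plate 2000 cells/well, 4 hr. Step 3: FluxOR load, compound 10 min, stimulate, read fluorescence.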

[5] = S16 Schwann cell PMP22 intronic element beta-lactamase assay (AID 624044; calls by dose curve;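 also: 0% = DMSO and -100% = potassium clavulanate positive control; nearly all actives have a fitted effect of over 15% in size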)
Summary of the method: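 Beta-lactamase reporter under a PMP22 intronic regulatory element in stable S16 rat Schwann cells; 24 h compound exposure. 460 nm blue signal normalized between DMSO (0%) and potassium clavulanate, with 535 nm FRET tracking viability; curves classed by r2 and response.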

[6] = qHTS assay for small molecule activators of the p53 signaling pathway (AID 651743; active = well fitted activation curve with a large enough effect in the signal ratio, not every such curve was filed as active; the % refers to the signal ratio; also: series mostly up to about 92 µM; % of control where 0% means no effect); conditions: HCT-116 p53RE-bla, beta-lactamase FRET ratio, 16 h; hits give high values
Summary of the method: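 Following 16 hours of compound exposure at 37 C, HCT-116 cells bearing the p53RE-bla reporter were loaded with LiveBLAzer B/G FRET substrate for 2 hours at room temperature and fluorescence intensity was recorded.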

[7] = qHTS assay for small molecule activators of the nuclear factor-kappa B (NF-kB) signaling pathway (AID 651749; active = well fitted activation curve with a large enough effect in the signal ratio; the % refers to the signal ratio; also: series mostly up to about 77 µM; % of control where 0% means no effect); conditions: NF-kB-bla ME-180 cells, beta-lactamase FRET ratio, 16 h; hits give high values
Summary of the method: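 In this qHTS format, compounds acting as activators increase NF-kB-driven beta-lactamase in ME-180 cells, measured as disrupted FRET after 16 hr exposure at 37C and 5% CO2.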

[8] = qHTS assay for small molecule disruptors of the mitochondrial membrane potential - 1 hr assay (AID 651754; calls by dose curve; also: % is scaled to controls: 0 for no effect and ±100 for the full control effect; nearly all actives have a fitted effect of over 35% in size)
Summary of the method: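 Mitochondrial potential in living HepG2 cells after 1 hr compound treatment at 37C was read with Mito-MPS dye added for a further 30 min. Red aggregate and green monomer fluorescence were measured; loss of potential leaves dye as cytoplasmic monomers.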

CCOc1ccc(C(=O)OCCN(CC)CC)cc1
inactive: Potency [1] | outcome [2] | Potency [3]

O=C1c2ccccc2C(=O)C1c1ccc(Br)cc1
inactive: Potency [4] | outcome [2] | Potency [3] | outcome [5]

CC(C)CCOC(=O)c1ccc(N(C)C)cc1
inactive: outcome [2] | Potency [3]

NC(N)=NCCN1CCCCCCC1
inactive: Potency [1] | outcome [2] | Potency [3] | outcome [5]

Cc1cc(OI)c(C(C)C)cc1-c1cc(C(C)C)c(OI)cc1C
inactive: Potency [4] | outcome [2] | outcome [5]

CCCCCCCCCCCCCCCCC(C(=O)O)C(O)(CC(=O)O)C(=O)O (stereo not given)
inactive: Potency [4] | outcome [2] | Potency [3] | outcome [5]

Cc1cccc(C)c1NC(=O)CC12CCCN1CCC2
inactive: outcome [2] | Potency [3]

Cc1cccc(C(=O)O)c1O
inactive: Potency [4] | Potency [3]

O=C(CN1CCNCC1)NC1CCCCC1
inactive: Potency [4] | outcome [2] | outcome [5]

OCC(O)CS (stereo not given)
inactive: Potency [4] | outcome [2] | Potency [3]

COc1ccc2cc(CCC(C)=O)ccc2c1
inactive: Potency [4] | outcome [2] | Potency [3] | outcome [5]

NC(=O)c1ccc([N+](=O)[O-])cc1Cl
inactive: Potency [4] | outcome [2] | Potency [3] | outcome [5]

NC(N)=NS(=O)(=O)c1ccc(N)cc1
inactive: Potency [1] | Potency [3] | outcome [5]

CCCCCCCCCCC(CO)CCCCCCCC (stereo not given)
inactive: outcome [2] | Potency [3]

NC(=O)NS(=O)(=O)c1ccc(N)cc1
inactive: Potency [4] | outcome [2] | Potency [3]

CCCCOC(=O)c1ccc(N)cc1
inactive: Potency [4] | outcome [2] | Potency [3] | outcome [5] | activation [6] -1.05% | activation [7] -0.245% | Potency [8]

O=C(O)COC(=O)Cc1ccccc1Nc1c(Cl)cccc1Cl
inactive: outcome [2] | Potency [3]

Reference: PubChem BioAssay (NCATS)
